Source: PubChem
Vaccinia Venus – inhibitors of vaccinia virus (Venus reporter). 330,000 compounds, 0.46% hits. AID 720580. Vaccinia virus Venus reporter expression, fluorescence. Potency, µM (titrated, usually from 36.5 µM), usual class: inhibitors; calls by dose curve; tested in A549 cells; also: nearly all actives have a fitted effect of over 30% in size
Lassa entry inh – Lassa virus entry inhibition | Lassa virus pseudotype entry inhibition, cell reporter | Potency, µM (doses to about 37.9 µM), actives largely listed as inhibitors | 300,000 compounds, 1.2% hits | AID 540256; calls by dose curve; tested in HEK293 cells; also: nearly all actives have a fitted effect of over 50% in size
FMDV antiviral – blocks foot and mouth disease virus; AID 1159524; 410,000 compounds, 1.2% hits; FMDV antiviral cell-based qHTS; Potency, µM (doses to about 57.9 µM), actives largely listed as inhibitors; calls by dose curve; tested in HEK293T cells; also: read-out not given here; nearly all actives have a fitted effect of over 45% in size
Marburg entry inh – Marburg virus entry inhibition; Marburg virus pseudotyped entry inhibition, cell reporter; Potency, µM (doses to about 37.8 µM), actives largely listed as inhibitors; 300,000 compounds, 1.8% hits; AID 540276; calls by dose curve; tested in HEK293 cells
HCMV inh – blocks human cytomegalovirus replication; activity change, negative = inhibition, % at 57.5 µM; AID 1259415; HFF cells, HCMV-luciferase reporter, 72 h; hits give low values; 410,000 compounds, 4.5% hits; in the data active = activity change below about -60%; inconclusive = no clear call, values can overlap the other calls; inactive = above about -39%
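Inhibition of viral replication was scored as loss of reporter luminescence in HFFs infected with HCMV-luciferase (MOI 1 PFU/cell) for 72 h; compounds tested at 2 doses, normalized to buffer and Salinomycin controls.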
VACV mCherry inh – inhibitors of vaccinia virus infection (mCherry reporter signal); AID 720579; 310,000 compounds, 0.63% hits; Potency, µM (titrated, usually from 36.5 µM), usual class: inhibitors; Vaccinia virus mCherry reporter infection, fluorescence; calls by dose curve; tested in A549 cells; also: nearly all actives have a fitted effect of over 35% in size
Large screens that a line does not name were inactive; ! = not confirmed by another sample. Only some compounds are listed: those with a hit (about 6.5% of all), similar ones and a draw of the others.

Cc1cc(C)c2cc(CN(CCO)C(=O)Nc3ccc(Cl)cc3)c(=O)[nH]c2c1	Vaccinia Venus inconclusive, Lassa entry inh inconclusive, FMDV antiviral inconclusive, Marburg entry inh 11µM (no result: VACV mCherry inh)
CCOc1cc(C2c3c(n[nH]c3C)C(=O)N2c2ccc(C)cc2)ccc1O (configuration not stated)	HCMV inh -81 (no result: Vaccinia Venus, VACV mCherry inh)
Cc1ccc(-n2c(O)c(/C=C3/C(c4ccccc4)=Nc4ccccc43)c(=O)[nH]c2=O)cc1	FMDV antiviral inconclusive, Marburg entry inh inconclusive
Cc1cccc(OCCSc2nc3ccc(NC(=O)COc4ccccc4)cc3s2)c1	none
CCOc1ccc(NC(=O)C(=O)NCC(c2cccnc2)N2CCc3ccccc32)cc1 (configuration not stated)	FMDV antiviral 11µM, HCMV inh -66 (no result: Marburg entry inh)
O=C(CSc1cn(CC(=O)N2CCCCC2)c2ccccc12)NCc1ccc(F)cc1	HCMV inh inconclusive (no result: Marburg entry inh)
Cn1c(=O)c2c(nc(NCCNC(=O)c3ccco3)n2Cc2ccc(Cl)cc2Cl)n(C)c1=O	Lassa entry inh inconclusive, HCMV inh -73.8
Oc1ccc(C(=S)N2CCCCC2)cc1Cl	HCMV inh -75.2 (no result: Vaccinia Venus, VACV mCherry inh)
CCCCCCCOc1ccc(OC(=O)c2cccnc2)cc1	none (no result: FMDV antiviral)
Clc1ccccc1-c1nnc(SCc2nc(-c3ccccc3)no2)n1-c1ccccc1	Lassa entry inh inconclusive, FMDV antiviral 25µM, Marburg entry inh inconclusive, HCMV inh inconclusive
O=C(N/N=C/c1ccc(O)cc1)c1ccc(NC(=O)c2ccccc2Br)cc1	Vaccinia Venus inconclusive, Lassa entry inh 2.5µM, Marburg entry inh inconclusive, VACV mCherry inh inconclusive
CSC1=NC(C)(C)C=C(/C=C/c2c(Cl)cccc2Cl)N1	none
FC(F)Oc1ccc(NC(=S)NCc2cccnc2)cc1	none (no result: Lassa entry inh)
COc1cccc(N2CCN(C(=O)c3ccc4c(=O)n(CCc5ccccc5)c(=O)[nH]c4c3)CC2)c1	FMDV antiviral 20µM
COc1cc(OC)c(OC)cc1CN1CCCC(c2nc(C)ncc2-c2ccc(F)cc2)C1 (configuration not stated)	none (no result: Lassa entry inh, Marburg entry inh, HCMV inh)
Cc1ccc(C)c(Cn2c(=O)n(Cc3ccc4c(c3)OCO4)c(=O)c3oc4ccccc4c32)c1	HCMV inh inconclusive (no result: Marburg entry inh)
Cn1nnnc1Sc1ncnc2scc(-c3cccc(S(C)(=O)=O)c3)c12	none (no result: Vaccinia Venus, Lassa entry inh, Marburg entry inh, VACV mCherry inh)
Cc1cccc(CSc2nc3ccccc3c(=O)n2C)c1	FMDV antiviral inconclusive, HCMV inh -76 (no result: Vaccinia Venus, Lassa entry inh, Marburg entry inh, VACV mCherry inh)
Cc1cc(C)cc(NC(=O)c2ccc(CN3CCc4ccccc4C3)cc2)c1	FMDV antiviral inconclusive, Marburg entry inh inconclusive, HCMV inh inconclusive, VACV mCherry inh inconclusive
COc1ccc(Cn2ccc3nc(C)c(C(=O)NCc4ccc(F)cc4)cc3c2=O)cc1	Lassa entry inh inconclusive, HCMV inh -77 (no result: Marburg entry inh)
C/C(=N\Nc1nc(N2CCCCCC2)nc(N2CCCCCC2)n1)c1ccccc1	HCMV inh -66 (no result: Vaccinia Venus, Lassa entry inh, Marburg entry inh, VACV mCherry inh)
CCOC(=O)CCC(NC(=O)CC(=O)NC(CCC(=O)OCC)C(=O)OCC)C(=O)OCC (configuration not stated)	HCMV inh -96 (no result: Vaccinia Venus, Lassa entry inh, Marburg entry inh, VACV mCherry inh)
COc1ccccc1NC(=S)N1CCN(C/C=C/c2ccccc2)CC1	FMDV antiviral inconclusive, HCMV inh -72
COc1ccc(-n2cc(-c3ccccc3)c3c(=O)[nH]cnc32)cc1	Vaccinia Venus inconclusive, Lassa entry inh 21µM, Marburg entry inh inconclusive, VACV mCherry inh inconclusive
COc1ccc(CNC(=O)C2CCCN(S(=O)(=O)N(C)c3ccc(F)cc3)C2)cc1OC (configuration not stated)	Vaccinia Venus inconclusive, FMDV antiviral 13µM, HCMV inh inconclusive (no result: Marburg entry inh)
COc1ccccc1N1CCN(c2ncnc3c2cnn3C)CC1	Lassa entry inh inconclusive (no result: Marburg entry inh)
CCc1ccc(NC(=O)COC(=O)C2(c3ccc(Cl)cc3)CCCC2)cc1	FMDV antiviral 20µM
Cc1cc(C)c(S(=O)(=O)NCc2ccc3c(c2)CCN3C(=O)c2ccccc2)c(C)c1	FMDV antiviral inconclusive, HCMV inh -60.3 (no result: Marburg entry inh)
CCC(C)n1c(=S)[nH]c2c(sc3ccc([N+](=O)[O-])cc32)c1=O (configuration not stated)	FMDV antiviral 35.5µM, HCMV inh inconclusive
Cc1ccc(NC(=O)C2CC(=O)N(Cc3ccccc3)C2)cc1S(=O)(=O)N1CCCCCC1 (configuration not stated)	Vaccinia Venus inconclusive, Lassa entry inh inconclusive, FMDV antiviral inconclusive, Marburg entry inh inconclusive, HCMV inh -77, VACV mCherry inh inconclusive
COc1ccc(Cn2nnnc2C(c2ccccn2)N2CCN(c3ccc(O)cc3)CC2)cc1 (configuration not stated)	none (no result: Lassa entry inh, FMDV antiviral, Marburg entry inh, HCMV inh)
CCCn1c(=O)c2c(nc3n2CCCN3CCc2ccccc2)n(C)c1=O	FMDV antiviral inconclusive, Marburg entry inh inconclusive, HCMV inh -62
CN(C)S(=O)(=O)c1cccc(C(=O)NC2CCCc3ccccc32)c1 (configuration not stated)	none
CCc1nnc(NC(=O)CSc2nc3c([nH]c4ccccc43)c(=O)n2-c2ccc(Cl)cc2)s1	Lassa entry inh 7.9µM (no result: Marburg entry inh)
CC1N=C2C(=O)OC3C=CC=CC3=C2N1c1ccccc1 (configuration not stated)	none (no result: Vaccinia Venus, Lassa entry inh, FMDV antiviral, HCMV inh, VACV mCherry inh)
COCC1CCN(Cc2cn(Cc3ccccc3)nc2-c2cc3ccccc3o2)CC1	Lassa entry inh inconclusive, Marburg entry inh inconclusive
CON(C)S(=O)(=O)c1cccc(C(=O)NC2CCSc3ccccc32)c1 (configuration not stated)	Lassa entry inh inconclusive, Marburg entry inh inconclusive, HCMV inh -74
N#CC(=C1C=CC(=NO)C(Cl)=C1)c1ccccc1	HCMV inh -98.1 (no result: Lassa entry inh, Marburg entry inh)
Cc1nn(-c2ccccc2)c(Cl)c1C1C(C#N)=C(N)Oc2n[nH]c(C)c21 (configuration not stated)	HCMV inh -103
CCCCNC(=O)CSc1nc2cc3c(cc2c(=O)n1Cc1ccc(C(=O)NCCc2ccc(OC)c(OC)c2)cc1)OCO3	none (no result: Marburg entry inh)
CN(C)CCN(Cc1ccccc1)S(=O)(=O)c1ccc(-c2cc(C(F)(F)F)on2)s1	HCMV inh -100.0 (no result: Marburg entry inh)
O=C(NC(=S)Nc1ccccc1[N+](=O)[O-])c1ccccc1	Marburg entry inh inconclusive
CC(=O)/C(C#N)=C1\NC(=O)C(Cc2ccccc2)S1 (configuration not stated)	Lassa entry inh inconclusive, Marburg entry inh 2.51µM, HCMV inh -99.3, VACV mCherry inh inconclusive
N#Cc1c(-c2ccc(C(F)(F)F)cc2)cc(-c2ccccc2)[nH]c1=S	Marburg entry inh inconclusive, HCMV inh -60
COC(=O)c1cc(CNC(=O)c2cccc3ccccc23)cc(NC(=O)c2ccccc2OC)c1	none (no result: Lassa entry inh, Marburg entry inh, HCMV inh)
CS(=O)(=O)CCNCc1nc(-c2ccc3ncnc(Nc4ccc(F)c(Cl)c4)c3c2)cs1	none (no result: Vaccinia Venus, FMDV antiviral, Marburg entry inh, HCMV inh, VACV mCherry inh)
CCOCCCn1c(SCc2nc3ccccc3s2)nc2ccccc2c1=O	Lassa entry inh inconclusive, Marburg entry inh 7.1µM, HCMV inh -78
Fc1ccccc1N1CCN(c2ncnc3onc(-c4cccc(Cl)c4)c23)CC1	Lassa entry inh inconclusive, FMDV antiviral inconclusive, Marburg entry inh inconclusive
CCc1c(-c2ccccc2)nc2sc3c(c2c1N)CCCC3	Vaccinia Venus inconclusive, Lassa entry inh inconclusive, Marburg entry inh inconclusive, HCMV inh -92, VACV mCherry inh inconclusive
Cc1cc(Cl)ccc1OCC(=O)N1CCOc2ccc(CN3C[C@@H](C)O[C@@H](C)C3)cc2C1	none (no result: Lassa entry inh, Marburg entry inh, HCMV inh)
CCOc1ccc(-n2nc(CO)c(C(=O)NCc3ccccn3)n2)cc1	none
CC[C@@]1(c2ccccc2)C(=O)N(C(=O)OC)N1C(=O)OC	none (no result: Lassa entry inh, Marburg entry inh)
CC(C)c1c(C(=O)NCC2(N3CCOCC3)CCCC2)cnn1-c1nccc(-c2cccs2)n1	none (no result: Lassa entry inh, Marburg entry inh, HCMV inh)
